Experimental data taken from PubChem BioAssay (NCI).
The panel holds about 79,000 compounds, 15% with a hit somewhere; the sample as a whole holds those more often. Active and inactive are the calls of the source. Rule as the data show it: active = growth inhibition above about 70%; inactive = the rest.

Columns and labels:
[1] = NCI Yeast Anticancer Drug Screen. Data for the rad52 strain (AID 147);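 also: 0% = growth of vehicle-treated control cultures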; conditions: S. cerevisiae rad52 mutant growth inhibition, stronger effect = higher value
Procedure, shortened: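 Vehicle-treated cultures served as the reference for growth inhibition of compound-exposed yeast bearing a DNA repair mutation.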

[2] = NCI Yeast Anticancer Drug Screen. Data for the wt1 strain (AID 149);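 also: 0% = growth of vehicle-treated wt1 cultures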; conditions: S. cerevisiae wt1 strain (SPY 50644) growth inhibition, stronger effect = higher value
Procedure, shortened: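 wt1 strain grown with compound or vehicle; inhibition taken from the growth difference.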

[3] = NCI Yeast Anticancer Drug Screen. Data for the rad50EPP+ strain (AID 151);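 also: 0% = growth of vehicle-treated control cultures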; conditions: S. cerevisiae rad50 mutant strain, stronger effect = higher value
Procedure, shortened: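 In this screen, rad50EPP+ yeast were exposed to compounds. Growth inhibition was scored against vehicle-treated controls.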

[4] = NCI Yeast Anticancer Drug Screen. Data for the mgt1 strain (AID 153); conditions: S. cerevisiae mgt1 mutant growth inhibition, stronger effect = higher value
Procedure, shortened: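 mgt1 strain exposed; growth vs vehicle control recorded as inhibition.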

[5] = NCI Yeast Anticancer Drug Screen. Data for the rad50 strain (AID 155);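 also: 0% = growth of vehicle-only cultures of the same strain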; conditions: S. cerevisiae rad50 strain growth inhibition, stronger effect = higher value
Procedure, shortened: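 DNA repair mutant yeast, compound exposure, growth read-out; inhibition is taken relative to vehicle.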

[6] = NCI Yeast Anticancer Drug Screen. Data for the mec2-1 strain (AID 157); conditions: S. cerevisiae mec2-1 strain, stronger effect = higher value
Procedure, shortened: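 Vehicle-treated cultures served as reference for growth inhibition of compound-exposed mec2-1 yeast.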

[7] = NCI Yeast Anticancer Drug Screen. Data for the rad14 strain (AID 159);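 also: 0% = growth of vehicle-treated control cultures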; conditions: S. cerevisiae rad14 strain growth inhibition, stronger effect = higher value
Procedure, shortened: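 DNA repair-defective yeast, compound-exposed; % growth inhibition derived by comparison with vehicle-treated controls.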

[8] = NCI Yeast Anticancer Drug Screen. Data for the sgs1 mgt1 strain (AID 161);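 also: 0% = growth of cultures given vehicle only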; conditions: S. cerevisiae sgs1 mgt1 strain, stronger effect = higher value
Procedure, shortened: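 Mutant yeast exposed to compound; growth scored against vehicle-only wells.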

[9] = NCI Yeast Anticancer Drug Screen. Data for the CLN2oe strain (AID 163);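 also: 0% = growth of vehicle-only control cultures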; conditions: S. cerevisiae CLN2oe strain, stronger effect = higher value
Procedure, shortened: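 Inhibition relative to vehicle-treated yeast is reported. Cells: strain with genetic alteration in cell-cycle control, grown with compound.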

[10] = NCI Yeast Anticancer Drug Screen. Data for the cln2 rad14 strain (AID 165);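 also: 0% = growth equal to vehicle treated cultures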; conditions: S. cerevisiae cln2 rad14 strain, stronger effect = higher value
Procedure, shortened: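 Each compound was tested on cln2 rad14 yeast. Inhibition of growth was calculated against vehicle-exposed controls.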

[11] = NCI Yeast Anticancer Drug Screen. Data for the bub3 strain (AID 167); conditions: S. cerevisiae bub3 mutant strain, stronger effect = higher value
Procedure, shortened: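 In this screen, a yeast mutant lacking normal mitotic checkpoint function is challenged with compound. Relative growth versus vehicle gives the inhibition value.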

[12] = NCI Yeast Anticancer Drug Screen. Data for the wt2 strain (AID 169);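 also: 0% = growth of vehicle-treated yeast cultures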; conditions: S. cerevisiae wt2 strain growth inhibition, stronger effect = higher value
Procedure, shortened: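 Inhibition of yeast growth was determined after compound treatment, normalised to controls receiving only vehicle.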

[13] = NCI Yeast Anticancer Drug Screen. Data for the mlh1 strain (AID 171);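 also: 0% = growth of vehicle-treated control cultures of the same strain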; conditions: S. cerevisiae mlh1 strain growth inhibition, stronger effect = higher value
Procedure, shortened: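 Vehicle-normalised growth inhibition of a repair- or checkpoint-altered yeast strain following compound treatment.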

[14] = NCI Yeast Anticancer Drug Screen. Data for the mlh1 rad18 strain (AID 175); conditions: S. cerevisiae mlh1 rad18 strain growth inhibition, stronger effect = higher value
Procedure, shortened: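 Vehicle-treated cultures served as the reference for growth inhibition in a yeast strain carrying DNA damage repair alterations exposed to each compound.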

[15] = NCI Yeast Anticancer Drug Screen. Data for the rad18 strain (AID 177); conditions: S. cerevisiae rad18 mutant growth inhibition, stronger effect = higher value
Procedure, shortened: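 Test articles were incubated with altered yeast defective in DNA damage repair. Results are given as inhibition of growth versus vehicle.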

[16] = NCI Yeast Anticancer Drug Screen. Data for the sgs1 strain (AID 173);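 also: 0% = growth of vehicle-only control cultures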; conditions: S. cerevisiae sgs1 mutant, stronger effect = higher value
Procedure, shortened: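 Screen format: yeast with repair or checkpoint alterations, compound exposure, growth read relative to vehicle.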

[17] = at 5.0 µM (retest, dose inferred, filed as 0.5)
[18] = at 50.0 µM (retest, dose inferred, filed as 5.0)

Measured: growth inhibition

CCN(CC)CCBr
inactive: [1]; at 1.2 µM 1% | [1]; at 3.7 µM 4% | [1]; at 11.0 µM 12% | [1]; at 33.0 µM 43% | [2]; at 1.2 µM -1% | [2]; at 3.7 µM 1% | [2]; at 11.0 µM -6% | [2]; at 33.0 µM -4% | [2]; at 100.0 µM -8% | [3]; at 1.2 µM 2% | [3]; at 3.7 µM 6% | [3]; at 11.0 µM 27% | [3]; at 33.0 µM 68% | [4]; at 1.2 µM -2% | [4]; at 3.7 µM 0% | [4]; at 11.0 µM -1% | [4]; at 33.0 µM -1% | [4]; at 100.0 µM -2% | [5]; at 1.2 µM 0% | [5]; at 3.7 µM -38% | [5]; [17] 9% | [5]; at 11.0 µM 13% | [5]; at 33.0 µM 53% | [5]; [18] 65% | [6]; at 1.2 µM -1% | [6]; at 3.7 µM 0% | [6]; [17] -9% | [6]; at 11.0 µM 3% | [6]; at 33.0 µM 1% | [6]; [18] 7% | [6]; at 50.0 µM -12.4% | [6]; at 100.0 µM 28% | [7]; at 1.2 µM -1% | [7]; at 3.7 µM -1% | [7]; at 11.0 µM -1% | [7]; at 33.0 µM -1% | [7]; at 100.0 µM 7% | [8]; [17] 4% | [8]; [18] 38% | [8]; at 50.0 µM 37.5% | [9]; at 1.2 µM 0% | [9]; at 3.7 µM -5% | [9]; at 11.0 µM -5% | [9]; at 33.0 µM -7% | [9]; at 100.0 µM -4% | [10]; [17] -2% | [10]; [18] 1% | [10]; at 50.0 µM 1.5% | [11]; at 1.2 µM 0% | [11]; at 3.7 µM -3% | [11]; [17] -3% | [11]; at 11.0 µM -7% | [11]; at 33.0 µM -6% | [11]; [18] -7% | [11]; at 50.0 µM -11.4% | [11]; at 100.0 µM -16% | [12]; at 1.2 µM -1% | [12]; at 3.7 µM 6% | [12]; at 11.0 µM 0% | [12]; at 33.0 µM -3% | [12]; at 100.0 µM -3% | [13]; at 1.2 µM -1% | [13]; at 3.7 µM -1% | [13]; at 11.0 µM -1% | [13]; at 33.0 µM -2% | [13]; at 100.0 µM -1% | [14]; [17] 5% | [14]; [18] 15% | [14]; at 50.0 µM 19.9% | [15]; at 1.2 µM 17% | [15]; at 3.7 µM 54%
active: [1]; at 100.0 µM 82% | [3]; at 100.0 µM 92% | [5]; at 50.0 µM 70.2% | [5]; at 100.0 µM 89% | [15]; at 11.0 µM 86% | [15]; at 33.0 µM 92% | [15]; at 100.0 µM 96%

CN(CCc1ccc(Br)cc1)CCN1CCCCC1
inactive: [1]; at 1.2 µM 19% | [1]; at 3.7 µM 26% | [1]; at 11.0 µM 51% | [2]; at 1.2 µM 8% | [2]; at 3.7 µM 16% | [2]; at 11.0 µM 20% | [2]; at 33.0 µM 60% | [3]; at 1.2 µM -1% | [3]; at 3.7 µM 0% | [3]; at 11.0 µM -1% | [3]; at 33.0 µM 0% | [3]; at 100.0 µM 6% | [4]; at 1.2 µM 7% | [4]; at 3.7 µM 20% | [5]; at 1.2 µM 15% | [5]; at 3.7 µM 18% | [5]; [17] 9% | [5]; at 11.0 µM 38% | [6]; at 1.2 µM 17% | [6]; at 3.7 µM 24% | [6]; [17] 13% | [6]; at 11.0 µM 35% | [7]; at 1.2 µM 31% | [7]; at 3.7 µM 49% | [7]; at 11.0 µM 68% | [8]; [17] 30% | [10]; [17] 55% | [11]; at 1.2 µM 20% | [11]; at 3.7 µM 29% | [11]; [17] 20% | [11]; at 11.0 µM 60% | [12]; at 1.2 µM 8% | [12]; at 3.7 µM 23% | [12]; at 11.0 µM 47% | [16]; at 1.2 µM 16% | [16]; at 3.7 µM 41% | [16]; at 11.0 µM 65% | [14]; [17] 6% | [15]; at 1.2 µM 27% | [15]; at 3.7 µM 53% | [15]; at 11.0 µM 54%
active: [1]; at 33.0 µM 81% | [1]; at 100.0 µM 98% | [2]; at 100.0 µM 97% | [4]; at 11.0 µM 70% | [4]; at 33.0 µM 94% | [4]; at 100.0 µM 99% | [5]; at 33.0 µM 91% | [5]; [18] 74% | [5]; at 50.0 µM 78.3% | [5]; at 100.0 µM 98% | [6]; at 33.0 µM 74% | [6]; [18] 73% | [6]; at 50.0 µM 86.7% | [6]; at 100.0 µM 99% | [7]; at 33.0 µM 97% | [7]; at 100.0 µM 98% | [8]; [18] 86% | [8]; at 50.0 µM 92.5% | [10]; [18] 88% | [10]; at 50.0 µM 83.2% | [11]; at 33.0 µM 94% | [11]; [18] 88% | [11]; at 50.0 µM 91% | [11]; at 100.0 µM 98% | [12]; at 33.0 µM 93% | [12]; at 100.0 µM 99% | [16]; at 33.0 µM 96% | [16]; at 100.0 µM 99% | [14]; [18] 86% | [14]; at 50.0 µM 92.5% | [15]; at 33.0 µM 94% | [15]; at 100.0 µM 98%
